Hits are enriched below; roughly 4.3% of the tested compounds scored in any of these assays.
HIF-2a inh: blocks HIF-2a reporter activity | 0.72% of 360,000 active | 786-0 RCC cells HIF-2a reporter, luciferase luminescence, overnight | inhibition, % at 18.8 µM;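 active = inhibition of the luminescence signal of 40% or more relative to plate controls, in a single-dose primary screen at 18.75 µM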
CF NFkB block: blocks PAF-induced NF-kB reporter in cystic fibrosis cells. KKLEB NF-kB-GFP reporter, GFP fluorescence overnight. inhibition, % at 5 µM. 0.86% of 360,000 active. AID 588850;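 active = at least 50% inhibition at 5 µM, scaled per plate between neutral and stimulator controls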;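 note: PAF is a Pseudomonas aeruginosa culture filtrate used as stimulus; plate controls were PAF-stimulated DMSO wells for no effect and unstimulated DMSO wells for full effect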
Peg3 promoter: reduces Peg3 promoter-driven luciferase expression in HeLa; AID 588405; HeLa PEG-Prom luciferase reporter, luminescence, overnight; 1.7% of 360,000 active; inhibition, % at 20 µM;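 active = inhibition of at least 50% at 20 µM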
KKLEB cytotox: CF airway cell cytotoxicity counter-screen | KKLEB CF airway cells viability, ATPlite luminescence, overnight; hits give low values; cells stimulated with P. aeruginosa culture filtrate | 0.36% of 360,000 active | AID 602141 | activity change (cytotoxicity), % at 5 µM;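 active = corrected activity change at or below -50% at 5 µM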
MITF TRPM1 inh: MITF TRPM1 promoter inhibition in SK-MEL-5 cells; inhibition, % at 12.5 µM; AID 488899; SK-MEL-5 TRPM1 promoter luciferase, 24 h; 0.83% of 330,000 active;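 active = mean inhibition across replicates of 60% or more, whatever share of single replicates reaches that level; inconclusive = some that reach 60%, reason not given; inactive = mean inhibition across replicates below 60%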
CHOP inhibitor: CHOP inhibition in unfolded protein response | CHO-K1 CHOP-promoter luciferase, tunicamycin-induced, 15-18 h | inhibition, % at 10 µM | 3.8% of 220,000 active | AID 2732;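 active = compounds that reduced the stress-induced luciferase reporter signal by more than about 70% of percent inhibition, limit read from the data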;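 note: 0% = tunicamycin plus vehicle and 100% = wells without tunicamycin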
Mdm2-MdmX confirm: confirmation of inhibitors of human Mdm2/MdmX interaction, set 2 | shares compounds with HIF-2a inh | SaOS-2 split-luciferase Mdm2/MdmX complementation, luminescence | inhibition, % at 8 µM | 99% of 740 active;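 active = mean inhibition of the luminescence signal across two replicates at or above 26 percent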
HIF-2a conf: HIF-2a inhibition, single concentration confirmation. shares compounds with HIF-2a inh. 786-0 RCC cells, HIF-2a luciferase reporter luminescence, overnight. inhibition, % at 18.8 µM. 56% of 1,800 active. AID 651580;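 active = mean inhibition across four replicates of at least 40 percent at the single tested concentration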
HIF-1a counter: HIF-1a inhibition counter-screen for HIF-2a hits; shares compounds with HIF-2a inh; MiaPaCa-2 HIF-1a luciferase reporter, desferoxamine, overnight; inhibition, % at 18.8 µM; 72% of 1,800 active; AID 651589;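 active = mean inhibition of the reporter signal across four replicates at the single tested dose of 50% or more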
* = called active by the depositor; ? = inconclusive; nt = no result shown.

SMILES | HIF-2a inh | CF NFkB block | Peg3 promoter | KKLEB cytotox | MITF TRPM1 inh | CHOP inhibitor | HIF-2a conf | HIF-1a counter | others
NC1=NC(=O)C(c2ccccc2)(c2ccccc2)S1 | 1 | 15 | -6 | 2 | 14 | nt | nt | nt
Cc1ccc(C(=O)N/C(=C\c2ccc(-c3ccc(Br)cc3)o2)C(=O)NCCCN(C)C)cc1 | 33 | 15 | 109* | -19 | 107* | 33 | nt | nt | Mdm2-MdmX confirm=103*
CSc1ccc(CN2CCC(C)(Oc3cnc(Cl)c4ccccc34)C2)cc1 (stereo not given) | 13 | -24 | -1 | 2 | nt | nt | nt | nt
O=C(C=C=Nc1ccccc1)C(=O)N=C=Cc1ccccc1 | 75* | 92* | 102* | -20 | 82* | 96* | 53* | 101*
Cc1ccc(-n2c(O)c(C=Nc3ccccc3-c3n[nH]c(=S)[nH]c3=O)c3ccccc3c2=O)c(C)c1 | 43* | 2 | 17 | -14 | -1 | 6 | 15 | 85*
S=C(Nc1ccc(Oc2ccccc2)cc1)NC1CCCC1 | -59 | -5 | -16 | 1 | -6 | 3 | nt | nt
O=C(COc1cccc(C(F)(F)F)c1)N1CCN(c2ccc(O)cc2)CC1 | 9 | 1 | 30 | 2 | 1 | 18 | nt | nt
Cc1ccc(S(=O)(=O)/C(=C/Cl)NC(=O)c2ccccc2)cc1 | 41* | 49 | 81* | -26 | 33 | -62 | 8 | 68*
CCN(CC(=O)Nc1ccc(NC(C)=O)cc1)C(=O)C1(c2ccc(Cl)cc2)CCC1 | 51* | -54 | 17 | 12 | nt | nt | 32 | 1
COc1cccc(CN(C)C(=O)CSc2nc3ccccc3[nH]2)c1OC | -87 | 4 | -58 | -2 | -12 | nt | nt | nt
O=C(NC1CCN(S(=O)(=O)c2cccc([N+](=O)[O-])c2)CC1)C1CCCCC1 | 6 | 8 | -3 | -9 | -2 | nt | nt | nt
COc1ccc(S(=O)(=O)N2CCCCC2c2cc(C(=O)N3CCOCC3)no2)cc1 (stereo not given) | -2 | -38 | 13 | 16 | nt | nt | nt | nt
Cc1ccc(C(C)C)c(OCc2ccc(-c3nnco3)cc2)c1 | 69* | 15 | -48 | 2 | -2 | 52 | 71* | -45
Cc1sc2ncnc(Nc3ccc(N4CCOCC4)cc3)c2c1-c1ccccc1 | 45* | 24 | 29 | -14 | 4 | 43 | 24 | 79*
Cc1nc2ccc3nc(NC(=O)c4ccc5c(c4)OCCO5)sc3c2s1 | -82 | -1 | -27 | 2 | -18 | -51 | nt | nt
Cc1cc(NC(=O)CSc2nc(-c3ccco3)cc(C(F)(F)F)n2)no1 | 13 | 22 | 7 | -14 | 31 | nt | nt | nt
Cc1nc(SCc2cccc(C(=O)O)c2)nc2c1CCCC2 | 86* | -2 | -48 | 0 | 28 | 47 | 84* | 25
O=C(O)c1ccccc1NC(=O)C(Cc1ccccc1)N1C(=O)c2ccccc2C1=O (stereo not given) | 42* | -7 | 10 | 4 | 10 | nt | 3 | -10
COc1ccccc1N=NNc1ccccc1OC | -178 | -24 | -216 | -14 | nt | nt | nt | nt
O=C(O)Cc1cn(-c2ccccc2)nc1-c1ccccc1 | 10 | -3 | 1 | 2 | 1 | 7 | nt | nt
O=C(Nc1ccc(NC(=S)NC(=O)c2ccco2)cc1)c1ccc(Br)cc1 | 57* | 23 | 12 | -15 | nt | nt | 64* | 12
FC(F)Sc1ccc(NC(=S)NCc2ccccc2)cc1 | -114 | -6 | -47 | -4 | -14 | 32 | nt | nt
NC(=O)CC(NC(=O)Cc1ccc(Br)cc1)c1ccc(N2CCCCCCC2)c([N+](=O)[O-])c1 (stereo not given) | -23 | -20 | 20 | 0 | -9 | nt | nt | nt
COc1cc(/C=C(/C(=O)c2cccs2)c2nc3ccccc3[nH]2)cc(OC)c1O | 79* | 35 | 100* | -7 | 53 | -90 | 57* | 102* | Mdm2-MdmX confirm=103*
Cc1nc2cc(-c3ccc(Cl)cc3)nn2c(C)c1CCC(=O)NC(C)c1ccc2c(c1)OCCO2 (stereo not given) | 82* | -1 | 9 | -5 | 53 | 79* | 93* | 89*
COc1ccccc1-c1nnc(Sc2nc([N+](=O)[O-])nn2C)o1 | 0 | 48 | 66* | -35 | 57 | -69 | nt | nt | Mdm2-MdmX confirm=97*
COc1ccc(/C=C/c2nc3ccccc3c(=O)o2)cc1 | 43* | 25 | 38 | -16 | 2 | nt | 18 | 89*

Screens (PubChem BioAssay)
